Unmarked numbers belong to inactive results.
These molecules were tested on Meloidogyne hapla J2 (assay: proportion of mobile M. hapla J2 relative to DMSO control (fraction of DMSO control); higher = more viable, less nematicidal, active = 0.7 or less). Details: 60 µM; 5 days; temperature: 20 °C.
Procedure: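 DODA library (846 commercial 1,3,4- and 1,2,4-oxadiazole compounds plus commercial nematicide controls) screened at a single dose of 60 µM (0.6% DMSO) in 96-well plates, two biological replicates. Read-outs: C. elegans N2 L1 survival/reproduction score at day 6, 20 °C (0: 0-10 worms, 1: 11-20, 2: 21-50, 3: >50, 4: overgrown/starved). C. elegans daf-2 dauer, D. dipsaci and M. hapla J2 mobility at day 5, 20 °C, and P. penetrans mobility at day 5, 20 °C, each relative to DMSO controls. M. hapla egg hatching at day 12, 25 °C, relative to the mean of 8 DMSO wells on the same plate.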

Structure (SMILES) | proportion of mobile M. hapla J2
Cc1cc(C)cc(-c2nc(-c3ccc(Cl)cc3)no2)c1 | 0.938
Cc1cc(C)cc(OCc2nc(-c3cc(C)nc4ccccc34)no2)c1 | 1.02
Cc1ccccc1OCc1nc(-c2cccs2)no1 | 0.753
O=C(CSc1nnc(-c2ccc(Br)cc2)o1)Nc1ccc2ccccc2c1 | 0.866
CCOc1nc(-c2ccccc2)ccc1-c1noc(-c2cccc(OC)c2)n1 | 0.759
CCCCC(=O)Nc1ccccc1-c1nc(-c2ccccn2)no1 | 1.06
COc1ccccc1-c1nnc(SCc2ccc(C#N)cc2)o1 | 0.897
COc1ccccc1OCc1nc(-c2cccc(C)c2)no1 | 0.871
Cn1c(SCc2ccc(Cl)cc2)nnc1-c1ccco1 | 1.05
CNC(=O)c1ccccc1-c1nc(-c2ccccc2Cl)no1 | 1
Cc1cccc(C)c1NC(=O)CSc1nnc(-c2ccncc2)o1 | 0.908
c1ccc(OCc2nc(-c3cccs3)no2)cc1 | 0.652 (active)
Cc1ccc(NC(=O)CSc2nnc(-c3ccco3)o2)cc1Br | 1.03
N#Cc1ccc(OCc2nc(-c3ccc(Br)o3)no2)cc1 | 1.06
Clc1ccc(-c2noc(-c3ccccc3Cl)n2)cc1 | 0.927
c1ccc2cc(-c3nc(-c4ccncc4)no3)ccc2c1 | 0.994
Cc1ccccc1CSc1nnc(-c2ccco2)o1 | 0.547 (active)
O=C(CSc1nnc(-c2ccccc2)o1)OCc1ccccc1 | 0.999
COc1ccc(-c2noc(-c3ccccc3C(=O)Nc3cccc(C)c3C)n2)cc1 | 0.912
Cc1ccc(SCc2nc(-c3ccc(C)cc3)no2)cc1 | 0.854

Structure (SMILES) | proportion of mobile M. hapla J2
Cc1ccc(-c2noc(-c3ccccc3OCC(N)=O)n2)cc1 | 1.04
CCOc1ccccc1-c1nc(-c2cccc(C)c2)no1 | 0.982
Cc1ccc(OCc2nc(-c3ccc(F)cc3)no2)cc1C | 1.03
Cc1cccc(-c2nnc(SCC(=O)NCCc3ccccc3)o2)c1 | 0.872
O=C(CSc1nnc(-c2cccc(Cl)c2)o1)Nc1ccccc1 | 0.813
Cc1ccc(C)c(OCc2nc(-c3cccnc3)no2)c1 | 1.04
COc1cccc(NC(=O)CSc2nnc(-c3ccc(C)cc3)o2)c1 | 1.04
COc1cccc(-c2noc(-c3ccc(C)cc3Cl)n2)c1 | 1
Cc1ccccc1-c1nc(-c2ccc(Cl)cc2)no1 | 0.841
CCc1cccc(CC)c1NC(=O)CSc1nnc(-c2ccccc2OC)o1 | 0.758
COc1nc(-c2ccc(Cl)cc2)ccc1-c1noc(-c2ccncc2)n1 | 0.921
COc1nc2ccc(C)cc2cc1-c1noc(-c2ccncc2)n1 | 0.849
COc1ccc(NC(=O)CSc2nnc(-c3ccccc3C)o2)cc1 | 0.838
Cc1ccccc1OCc1nc(-c2ccccc2)no1 | 0.821
O=C(CSc1nnc(-c2cccc(Br)c2)o1)N1CCCCC1 | 0.915
CCc1ccc(OCc2nc(-c3cccnc3)no2)cc1 | 1.04
Cc1cc(C)cc(OCc2nc(-c3ccccc3Cl)no2)c1 | 0.978
COc1ccc(NC(=O)CSc2nnc(-c3ccc(Br)cc3)o2)cc1 | 1.02
Cc1ccccc1CSc1nnc(-c2ccco2)n1C | 1.03
Clc1ccc(CSc2nnc(-c3ccccc3)o2)c(Cl)c1 | 1.03

Reference: the supplement of paper PMC11219838
